Screening results from PubChem BioAssay.
This is a sample that favours compounds with a hit; in the whole collection about 2% have one here.
S1P4 antagonist: human S1P4 receptor antagonism. 220,000 tested, 0.26% active. O95977. S1P4-expressing cells, antagonist mode, reporter read-out. inhibition, % at 4.98 µM; in the data active means inhibition above about 29%
EP2 antag: blocks the human prostaglandin E2 receptor EP2; C6 glioma cells expressing human EP2, cAMP TR-FRET; cells stimulated with saturating PGE2; inhibition, % at 25 µM; 260,000 tested, 0.52% active;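 active means percent inhibition above 40 after rounding to a whole number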;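 further: rat C6 glioma host cells with rolipram phosphodiesterase inhibitor present; the protocol text gives 20 µM as final concentration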
Target sequence (P43116 whole entry, looked up): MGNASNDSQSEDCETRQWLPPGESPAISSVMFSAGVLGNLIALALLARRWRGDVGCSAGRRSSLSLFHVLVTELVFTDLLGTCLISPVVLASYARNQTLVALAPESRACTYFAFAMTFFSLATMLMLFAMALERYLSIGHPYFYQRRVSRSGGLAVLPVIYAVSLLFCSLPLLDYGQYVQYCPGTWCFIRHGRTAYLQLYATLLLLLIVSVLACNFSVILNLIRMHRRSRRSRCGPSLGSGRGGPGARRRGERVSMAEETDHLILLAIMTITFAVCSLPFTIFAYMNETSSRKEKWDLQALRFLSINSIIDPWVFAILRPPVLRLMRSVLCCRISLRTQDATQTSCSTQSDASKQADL
S1P4 agonist: agonists of human S1P4 receptor; O95977; S1P4-expressing cell line, agonist reporter assay; activation, % at 4.98 µM; 220,000 tested, 0.35% active; AID 1509; in the data active means activation above about 11%
EP2 modulator: EP2 receptor (human) modulation; P43116; AID 940; EP2-expressing cells, cAMP HTRF FRET, PGE2 co-stimulation; induction, % at 25 µM; 260,000 tested, 0.83% active;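 active means compounds whose cAMP rise, as percent of the full-agonist control response, exceeds 60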;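 further: rat C6 glioma line stably carrying human EP2 under a CMV promoter; the protocol text gives 20 µM as final concentration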
S1P3 antagonist: blocks the human S1P3 receptor. 170,000 tested, 0.27% active. Q99500. inhibition, % at 4.98 µM. CHO S1P3 NFAT-BLA reporter, FRET fluorescence, antagonist mode;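 active means inhibition above the plate cutoff, the mean inhibition of test wells on that plate plus 3 SD, cut at about 28% in these data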;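 further: cells challenged with S1P at its EC80 of 0.8 µM; blue over green emission ratio from cleaved BLA substrate after 4 h stimulation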
S1P4 ag conf: confirmation of human S1P4 receptor agonists. S1P4 agonist cell-based reporter assay. shares compounds with S1P4 agonist. 740 tested, 7% active. activation, % at 4.98 µM; in the data active means activation above about 12%
S1P1 ag: human S1P1 agonism as S1P4 agonist counter-screen | AID 1563 | 740 tested, 4% active | shares compounds with S1P4 agonist | S1P1 agonist cell-based assay, activation | activation, % at 4.98 µM; in the data active means activation above about 21%
Target sequence (P21453 whole entry, looked up): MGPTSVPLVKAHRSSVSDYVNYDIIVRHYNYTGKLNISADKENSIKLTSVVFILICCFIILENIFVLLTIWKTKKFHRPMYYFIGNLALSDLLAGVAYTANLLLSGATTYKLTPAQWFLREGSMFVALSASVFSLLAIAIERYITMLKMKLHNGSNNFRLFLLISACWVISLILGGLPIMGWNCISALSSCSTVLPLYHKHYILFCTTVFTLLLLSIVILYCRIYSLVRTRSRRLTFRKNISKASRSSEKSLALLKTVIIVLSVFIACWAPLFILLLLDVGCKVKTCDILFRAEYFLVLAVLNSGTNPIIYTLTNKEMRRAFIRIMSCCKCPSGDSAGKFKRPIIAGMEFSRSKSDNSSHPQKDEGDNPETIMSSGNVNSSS
Of the large screens only hits and unclear results are named; the others gave an inactive call (follow-up assays come after a bar, where shown).

CC1CCCCN1C(=O)CN1CCC(n2cnc3cccnc32)CC1 (centres undefined)	none (no result: S1P4 antagonist, S1P4 agonist, S1P3 antagonist)
COc1ccc(CCNc2oc(-c3cccc4ccccc34)nc2P(=O)(OC)OC)cc1OC	none
O=C(Cc1ccc(F)cc1)N1C2CCC1CC(O)(c1ccco1)C2 (centres undefined)	none (no result: S1P4 antagonist, EP2 antag, S1P4 agonist, S1P3 antagonist)
CCCSc1nnc(NC(=O)Nc2ccc(F)cc2)s1	S1P4 agonist 61 (no result: S1P3 antagonist) | S1P4 ag conf inactive | S1P1 ag inactive
CC(Nc1cccnc1)=C(C#N)C#N	S1P4 agonist 12 | S1P4 ag conf inactive | S1P1 ag inactive
CC(=O)c1cccc(NC(=O)CSc2nc3c(C)ccc(C)c3cc2C#N)c1	none (no result: S1P4 antagonist, S1P4 agonist, S1P3 antagonist)
Clc1ccc(/C=C\c2nccc3c2[nH]c2ccccc23)cc1	S1P4 agonist 23 | S1P4 ag conf 25 | S1P1 ag 84
CCC1c2ccsc2CCN1Cc1ccc(OCCOC)cc1 (centres undefined)	none (no result: S1P4 antagonist, S1P4 agonist, S1P3 antagonist)
CCC1(C(=O)OC)CCc2c(cc(OC)c3ccccc23)C1=O (centres undefined)	S1P4 agonist 13 | S1P4 ag conf inactive | S1P1 ag inactive
O=c1[nH]c(/C=C\c2ccc(-c3ccccc3C(F)(F)F)o2)nc(O)c1[N+](=O)[O-]	none (no result: S1P4 antagonist, S1P4 agonist, S1P3 antagonist)
CCCCCC(=O)Nc1ccc(Cl)cn1	S1P4 agonist 15 | S1P4 ag conf inactive | S1P1 ag inactive
CCOC(=O)C1CCN(C(=O)CCc2c(C)nc3cc(-c4ccccc4)nn3c2C)CC1	none (no result: S1P3 antagonist)
CCc1ccc2[nH]c(=O)c(CN(CCN3CCOCC3)C(=O)Nc3ccc(C)cc3)cc2c1	none (no result: S1P4 antagonist, S1P4 agonist, S1P3 antagonist)
COc1cccc(NC(C(=O)Nc2cccc(C(C)=O)c2)c2ccccc2)c1 (centres undefined)	S1P4 agonist 14 | S1P4 ag conf inactive | S1P1 ag inactive
O=c1oc2ccccc2c(NCc2ccccc2F)c1[N+](=O)[O-]	none
Cc1c(C)c2cc(Cl)c(O)c(CN3CCN(C)CC3)c2oc1=O	S1P4 agonist 15 (no result: S1P3 antagonist) | S1P4 ag conf inactive | S1P1 ag inactive
CCn1c(=O)c(-c2nc3ccccc3[nH]2)c(O)c2ccccc21	S1P4 agonist 35 | S1P4 ag conf inactive | S1P1 ag inactive
CCN(CC)C(=O)Cn1c(=O)n(CCCCCC(=O)Nc2ccccc2)c(=O)c2sccc21	S1P4 agonist 12 | S1P4 ag conf inactive | S1P1 ag inactive
Nc1cccc(C(=O)O)c1	none
COc1ccc(CC(=O)Nc2nnc(C(C)(C)C)s2)cc1OC	S1P4 agonist 32 | S1P4 ag conf inactive | S1P1 ag inactive
CCCN(CCC)S(=O)(=O)c1ccc(C(=O)Nc2nc3c(s2)CCc2ccccc2-3)cc1	S1P4 agonist 29 | S1P4 ag conf inactive | S1P1 ag inactive
CC(=O)N(c1ccccc1C)C1CCCC1	none
CCN1CCN(c2ccc(NC(=O)c3ccc(OC)cc3)cc2Cl)CC1	none (no result: S1P4 antagonist, S1P4 agonist, S1P3 antagonist)
COc1ccc(NC(=O)C2CCCN2C(=O)Oc2ccccc2)cc1 (centres undefined)	none
O=C(O)c1cccc(C(=O)c2cccc(C(=O)O)c2)c1	S1P4 agonist 41 | S1P4 ag conf inactive | S1P1 ag inactive
CCCCC(=O)NC(=S)Nc1nnn(CCC)n1	S1P4 agonist 179 | S1P4 ag conf inactive | S1P1 ag inactive
O=C(CCCN1C(=O)/C(=C/c2ccccc2Cl)SC1=S)NNC(=O)c1ccccc1	S1P4 agonist 18 | S1P4 ag conf inactive | S1P1 ag inactive
OCCCCc1nccc2c1[nH]c1ccccc12	none
COc1ccc(OC)c(NC(=O)c2ccccc2N(Cc2ccccc2)S(C)(=O)=O)c1	S1P4 agonist 58 | S1P4 ag conf inactive | S1P1 ag inactive
COc1ccccc1S(=O)(=O)c1ccccc1[N+](=O)[O-]	none
CCOCCCNC(=O)C(C)Sc1nc(-c2ccccc2)nc2c(C)ccc(C)c12 (centres undefined)	none (no result: S1P4 antagonist, S1P4 agonist, S1P3 antagonist)
CC1=NNC(=O)/C1=C\c1cn(-c2ccccc2)nc1-c1cccs1	none
O=C(c1ccc(NS(=O)(=O)c2cccc3cccnc23)cc1)N1CCOCC1	none (no result: EP2 modulator)
N#Cc1ccc(/C=C\c2nccc3c2[nH]c2ccccc23)cc1	S1P4 agonist 13 | S1P4 ag conf inactive | S1P1 ag inactive
COc1ccccc1NC(=O)c1c(NC(=O)c2ccco2)sc2c1CCC2	S1P4 agonist 14 | S1P4 ag conf inactive | S1P1 ag inactive
CCn1c(COc2ccc(Br)cc2)nnc1SCC(=O)Nc1ccccc1C	none (no result: S1P4 antagonist, S1P4 agonist, S1P3 antagonist)
COc1ccc2[nH]c3c(=O)n4c(nc3c2c1)SCCC4	S1P4 agonist 36 | S1P4 ag conf inactive | S1P1 ag inactive
CCn1c(SCC(=O)N2c3ccc(F)cc3CCC2C)nc2ccccc2c1=O (centres undefined)	none (no result: S1P4 antagonist, S1P4 agonist, S1P3 antagonist)
CC1CCCC(C)N1C(=O)Cn1nc(-c2cccnc2)oc1=O (centres undefined)	none (no result: S1P4 antagonist, EP2 antag, S1P4 agonist, S1P3 antagonist)
CCC(C)(C)c1nnc(N)s1	none (no result: S1P4 antagonist, S1P4 agonist, S1P3 antagonist)
Cc1ccc2[nH]c(=O)c(CN(CC3CCCO3)C(c3nnnn3Cc3ccccc3)C(C)C)cc2c1 (centres undefined)	none (no result: S1P4 antagonist, S1P4 agonist, S1P3 antagonist)
N#C/C(=C\c1cccs1)C(=O)c1ccccc1Cl	EP2 antag 113, S1P4 agonist 36 | S1P4 ag conf inactive | S1P1 ag inactive
COC(=O)/C(C)=C/CC12OC(C)(C)C3CC(C=C4C(=O)c5cc6c(c(CCC(C)(C)Cl)c5OC431)OC1(C)CCC(=C(C)C)C6C1)C2=O (centres undefined)	none (no result: S1P4 antagonist, S1P4 agonist, S1P3 antagonist)
CCOC(=O)C1=C(C)NC(=O)NC1c1ccc(N2CCC(c3ccccc3)=N2)cc1 (centres undefined)	S1P4 agonist 15 | S1P4 ag conf inactive | S1P1 ag inactive
COc1cc(C(=O)NCc2cccc3ccccc23)cc(Cl)c1OC	none (no result: S1P3 antagonist)
CCN(CC)S(=O)(=O)c1ccc(C(=O)NNc2nc(-c3ccccc3)c3cc(Br)ccc3n2)cc1	S1P4 agonist 13 | S1P4 ag conf inactive | S1P1 ag inactive
COCCNC(=S)N(Cc1cc2cc(C)c(C)cc2[nH]c1=O)C1CCCC1	none (no result: S1P4 antagonist, S1P4 agonist, S1P3 antagonist)
COc1ccc(Cl)cc1N(CC(=O)NCC(C)C)S(=O)(=O)c1ccc(C)c([N+](=O)[O-])c1	S1P4 agonist 25 | S1P4 ag conf inactive | S1P1 ag inactive
CC(=O)Nc1ccc(S(=O)(=O)N2CCC(O)(c3ncccc3C)CC2)cc1	none (no result: S1P4 antagonist, S1P4 agonist, S1P3 antagonist)
CC(C)(C)c1ccc(OCC(=O)Nc2ccc3c4c(cccc24)C(=O)NC3=O)cc1	S1P4 agonist 19 | S1P4 ag conf inactive | S1P1 ag inactive
COc1cccc(CNc2cccc(C(F)(F)F)c2)c1O	S1P4 agonist 17 | S1P4 ag conf inactive | S1P1 ag inactive
CCOC(=O)c1c(C)[nH]c(C)c1C(=O)COC(=O)/C=C/c1cccc(Cl)c1	none
O=C(c1ccc(NC(=S)Nc2ccc(Cl)c(Cl)c2)cc1)N1CCCC1	S1P4 agonist 23 | S1P4 ag conf inactive | S1P1 ag inactive
O=C(Nc1ccc(S(=O)(=O)Nc2ccc(Cl)cc2)cc1)c1ccco1	none (no result: S1P4 antagonist, S1P4 agonist, S1P3 antagonist)
CC(C)(C)NC(=O)Cn1nc(-c2cccc(F)c2)n(-c2ccncc2)c1=O	none (no result: S1P4 antagonist, EP2 antag, S1P4 agonist, S1P3 antagonist)
O=C1CCC([N+](=O)[O-])C(c2ccc3c(c2)OCO3)N1 (centres undefined)	S1P4 agonist 114 | S1P4 ag conf inactive | S1P1 ag inactive
Cn1c(=O)c2c(nc(CN3CCN(c4ccccc4)CC3)n2Cc2ccccc2F)n(C)c1=O	none (no result: S1P4 antagonist, EP2 antag, S1P4 agonist, EP2 modulator)
COc1ccc(NCC(=O)N/N=C2\CCCC(C)C2)cc1 (centres undefined)	S1P4 agonist 23 | S1P4 ag conf inactive | S1P1 ag inactive
CC1CN(CC(O)COC(c2ccccc2)c2ccccc2)CC(C)O1 (centres undefined)	S1P4 agonist 57 | S1P4 ag conf inactive | S1P1 ag inactive
O=C(NC1CC2CCCC(C1)N2C1CCCCC1)c1ccc(Cl)cc1 (centres undefined)	none (no result: S1P4 antagonist, S1P4 agonist, S1P3 antagonist)
